The panel holds about 83,000 compounds, 20% with a hit somewhere; the sample as a whole holds those more often.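 Testing used 96-well plates and a 48-hour single-concentration exposure. Example: -40 means 40% of the starting cells died.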 The source made the active and inactive calls. Rule for the calls: active = growth percent below 10; inactive = the rest.
Experiments:
Test in all cases: NCI-60 one-dose screen, 48 h (100 = growth as untreated, 0 = no growth, -100 = all killed)
Settings in all cases: 10 µM unless noted
HT29 colon = system: HT29 colon
SNB-75 CNS = system: SNB-75 CNS
SNB-19 CNS = system: SNB-19 CNS
U251 CNS = system: U251 CNS
PC-3 prostate = system: PC-3 prostate
SK-MEL-5 melanoma = system: SK-MEL-5 melanoma
UACC-62 melanoma = system: UACC-62 melanoma
SK-MEL-28 melanoma = system: SK-MEL-28 melanoma
SK-MEL-2 melanoma = system: SK-MEL-2 melanoma
EKVX NSCLC = system: EKVX NSCLC
SN12C renal = system: SN12C renal
UO-31 renal = system: UO-31 renal
TK-10 renal = system: TK-10 renal
ACHN renal = system: ACHN renal
CAKI-1 renal = system: CAKI-1 renal
A498 renal = system: A498 renal
CCRF-CEM leukemia = system: CCRF-CEM leukemia
MOLT-4 leukemia = system: MOLT-4 leukemia
SR leukemia = system: SR leukemia
LOX IMVI melanoma = system: LOX IMVI melanoma

Measured: growth

COc1ccc(C2=NNC(c3cc(Cc4ccc(O)c(C5CC(c6ccc(OC)cc6)=NN5)c4)ccc3O)C2)cc1 (configuration not stated)
inactive: HT29 colon 92.2% | SNB-75 CNS 46.6% | SNB-19 CNS 48.2% | U251 CNS 24.8% | PC-3 prostate 42.4% | SK-MEL-5 melanoma 47.4% | UACC-62 melanoma 49.2% | SK-MEL-28 melanoma 79.4% | SK-MEL-2 melanoma 20.1% | EKVX NSCLC 30.9% | SN12C renal 52.1% | TK-10 renal 45.5% | ACHN renal 46.3% | A498 renal 103% | CCRF-CEM leukemia 11.6% | MOLT-4 leukemia 18.4% | SR leukemia 16%
active: UO-31 renal -2.57% | CAKI-1 renal -30.5%

COC(=O)c1ccc2c(c1)nc(-c1ccc(O)c(OC)c1)n2-c1cc(C(C)(C)C)[nH]n1
inactive: HT29 colon 96.3% | SNB-75 CNS 111% | SNB-19 CNS 101% | U251 CNS 93.3% | PC-3 prostate 65.8% | SK-MEL-5 melanoma 83.6% | UACC-62 melanoma 88.3% | LOX IMVI melanoma 96.8% | SK-MEL-28 melanoma 118% | SN12C renal 97.7% | UO-31 renal 50.9% | ACHN renal 108% | A498 renal 90.5% | CCRF-CEM leukemia 93.1% | MOLT-4 leukemia 81.2%

COc1ccc2c(c1)/C(=C\c1c[nH]c3ccc(F)cc13)C(=O)N2
inactive: HT29 colon 86.1% | SNB-75 CNS 86.7% | SNB-19 CNS 93.9% | U251 CNS 83.4% | PC-3 prostate 84% | SK-MEL-5 melanoma 97% | UACC-62 melanoma 90.7% | LOX IMVI melanoma 74.3% | SK-MEL-28 melanoma 105% | EKVX NSCLC 64.8% | SN12C renal 82.2% | TK-10 renal 96.2% | ACHN renal 52.7% | CAKI-1 renal 56.7% | A498 renal 68.9% | CCRF-CEM leukemia 78.9% | MOLT-4 leukemia 50.6% | SR leukemia 46.4%

C/C(=N\N1CC(=O)NC1=O)c1ccc([N+](=O)[O-])o1
inactive: HT29 colon 102% | SNB-75 CNS 96.4% | SNB-19 CNS 99.3% | U251 CNS 102% | PC-3 prostate 93.8% | SK-MEL-5 melanoma 93.4% | UACC-62 melanoma 83.2% | LOX IMVI melanoma 67.5% | SK-MEL-28 melanoma 117% | EKVX NSCLC 90.8% | SN12C renal 102% | UO-31 renal 85.1% | TK-10 renal 105% | ACHN renal 105% | CAKI-1 renal 109% | A498 renal 76.7% | CCRF-CEM leukemia 106% | MOLT-4 leukemia 99.5% | SR leukemia 95.9%

O=C(Nc1ccccc1Cl)c1cnc2ccc(C3CCNCC3)cn12
inactive: HT29 colon 18% | SNB-19 CNS 84.6% | U251 CNS 88.4% | PC-3 prostate 72.1% | SK-MEL-5 melanoma 90.6% | UACC-62 melanoma 93.6% | SK-MEL-28 melanoma 102% | SK-MEL-2 melanoma 92.4% | EKVX NSCLC 38.5% | SN12C renal 58.8% | ACHN renal 12.7% | A498 renal 36.6% | CCRF-CEM leukemia 112% | MOLT-4 leukemia 62.5% | SR leukemia 93%
active: SNB-75 CNS -6.82% | UO-31 renal -9.91% | CAKI-1 renal -40.1%

CSc1nc2c(c(=O)n1C)C(c1ccccc1)C1=C(N2)/C(=C/c2ccccc2)CCC1 (configuration not stated)
active: SR leukemia -14.2%
inactive: HT29 colon 53.7% | SNB-75 CNS 57.9% | SNB-19 CNS 66.1% | U251 CNS 48.8% | PC-3 prostate 48.1% | SK-MEL-5 melanoma 40% | UACC-62 melanoma 58.2% | SK-MEL-28 melanoma 78.7% | SK-MEL-2 melanoma 29.5% | EKVX NSCLC 39.1% | SN12C renal 55.4% | UO-31 renal 34.9% | TK-10 renal 51% | ACHN renal 57.3% | CAKI-1 renal 20.7% | A498 renal 81.4% | CCRF-CEM leukemia 20.6% | MOLT-4 leukemia 27.5%

CC(C)[C@H]1CC[C@H]2[C@@H](CC[C@H]3[C@](C)(CN)CCC[C@]23C)C1
active: HT29 colon -57.7% | U251 CNS 6.81%
inactive: SNB-75 CNS 69% | SNB-19 CNS 98.1% | PC-3 prostate 65.1% | SK-MEL-5 melanoma 99.5% | UACC-62 melanoma 92.7% | SK-MEL-28 melanoma 102% | SK-MEL-2 melanoma 80.3% | EKVX NSCLC 68.5% | SN12C renal 85.9% | UO-31 renal 70.1% | TK-10 renal 89.6% | ACHN renal 84% | CAKI-1 renal 87.6% | A498 renal 81.3% | CCRF-CEM leukemia 48.3% | MOLT-4 leukemia 37.2%

O=C(/C=C/c1cccnc1)NCCCCC1CCCN(C(=O)c2ccccc2)C1 (configuration not stated)
inactive: HT29 colon 32.8% | SNB-75 CNS 87.7% | SNB-19 CNS 53.3% | U251 CNS 43.1% | PC-3 prostate 47.5% | SK-MEL-5 melanoma 61.7% | UACC-62 melanoma 87.5% | SK-MEL-28 melanoma 73.1% | SK-MEL-2 melanoma 15.3% | EKVX NSCLC 106% | SN12C renal 38.3% | UO-31 renal 39.9% | TK-10 renal 103% | ACHN renal 73.7% | A498 renal 101% | CCRF-CEM leukemia 41.5% | MOLT-4 leukemia 43.8% | SR leukemia 33%
active: CAKI-1 renal -15.7%

CC(=O)Oc1ccc(C23c4ccccc4C2(OC(C)=O)c2cc(OC(C)=O)ccc23)cc1 (configuration not stated)
inactive: HT29 colon 111% | SNB-75 CNS 54% | SNB-19 CNS 65.9% | PC-3 prostate 30.9% | SK-MEL-5 melanoma 88.8% | UACC-62 melanoma 77.8% | LOX IMVI melanoma 48.2% | SK-MEL-28 melanoma 124% | SN12C renal 81.7% | UO-31 renal 11% | TK-10 renal 63.9% | ACHN renal 29.4% | CAKI-1 renal 85.2% | A498 renal 114% | CCRF-CEM leukemia 41.8% | MOLT-4 leukemia 67.6%
active: U251 CNS 9.83% | SR leukemia -2.28%

O=C(C(=O)N1CCCCC1)c1ccc(OC2OC(CO)C(O)C(O)C2O)cc1 (configuration not stated)
inactive: HT29 colon 100% | SNB-75 CNS 91.9% | SNB-19 CNS 96.8% | U251 CNS 96.4% | PC-3 prostate 97.3% | SK-MEL-5 melanoma 105% | UACC-62 melanoma 97.9% | SK-MEL-28 melanoma 104% | SK-MEL-2 melanoma 99.4% | EKVX NSCLC 111% | SN12C renal 98.9% | UO-31 renal 105% | TK-10 renal 107% | ACHN renal 107% | CAKI-1 renal 94.4% | A498 renal 126% | CCRF-CEM leukemia 97.7% | MOLT-4 leukemia 87.7% | SR leukemia 101%

Cc1c(C(N)=O)sc2ncn(CC(=O)Nc3ccc(Cl)cc3)c(=O)c12
inactive: HT29 colon 126% | SNB-75 CNS 101% | SNB-19 CNS 103% | U251 CNS 102% | PC-3 prostate 97% | SK-MEL-5 melanoma 107% | UACC-62 melanoma 99.2% | LOX IMVI melanoma 96.8% | SK-MEL-28 melanoma 145% | EKVX NSCLC 104% | SN12C renal 112% | UO-31 renal 160% | TK-10 renal 128% | ACHN renal 108% | CAKI-1 renal 40.6% | A498 renal 126% | CCRF-CEM leukemia 121% | MOLT-4 leukemia 112% | SR leukemia 85%

Nc1ccc2c(c1)/C(=N/O)c1cc([N+](=O)[O-])ccc1-2
active: SR leukemia 9.6%
inactive: HT29 colon 88.7% | SNB-75 CNS 64.1% | SNB-19 CNS 81.4% | U251 CNS 66.7% | PC-3 prostate 45.3% | SK-MEL-5 melanoma 80.9% | UACC-62 melanoma 73.1% | LOX IMVI melanoma 64.6% | SK-MEL-28 melanoma 102% | EKVX NSCLC 85.9% | SN12C renal 86.2% | UO-31 renal 21.7% | TK-10 renal 57.6% | ACHN renal 58.7% | CAKI-1 renal 46.6% | CCRF-CEM leukemia 25% | MOLT-4 leukemia 25.6%

Cc1cc(C)c(OC(=O)CSc2nc3ccccc3c(=O)n2CCc2ccccc2)cc1C
inactive: HT29 colon 99.5% | SNB-75 CNS 88.1% | SNB-19 CNS 103% | U251 CNS 74.1% | PC-3 prostate 66% | SK-MEL-5 melanoma 108% | UACC-62 melanoma 77% | SK-MEL-28 melanoma 111% | SK-MEL-2 melanoma 112% | EKVX NSCLC 64.4% | SN12C renal 91.8% | UO-31 renal 63.6% | TK-10 renal 124% | ACHN renal 92% | CAKI-1 renal 72.6% | A498 renal 94.5%

O=C(Nc1cccc(-n2cc(-c3ccncc3)c(-c3ccc(O)c(Cl)c3)n2)c1)Nc1ccc(Cl)c(C(F)(F)F)c1
inactive: HT29 colon 21.6% | SNB-19 CNS 33.1% | ACHN renal 10.7% | A498 renal 37.6%
active: SNB-75 CNS -12% | U251 CNS -64.4% | PC-3 prostate -22.6% | SK-MEL-5 melanoma -35.9% | UACC-62 melanoma -38.9% | LOX IMVI melanoma 0.0501% | SK-MEL-28 melanoma -12.8% | SN12C renal 9.97% | TK-10 renal -15% | CAKI-1 renal -30.9% | CCRF-CEM leukemia 1.32% | MOLT-4 leukemia -20.6% | SR leukemia 3.22%

COc1cc(C2NC(c3ccc(Cl)cc3)C(C)C(=NC(=O)c3cnccn3)C2C)cc(OC)c1OC (configuration not stated)
inactive: HT29 colon 67.8% | SNB-75 CNS 90.9% | SNB-19 CNS 86.7% | U251 CNS 77.9% | PC-3 prostate 88.8% | SK-MEL-5 melanoma 82.3% | UACC-62 melanoma 101% | SK-MEL-28 melanoma 110% | SK-MEL-2 melanoma 97.3% | EKVX NSCLC 99.3% | SN12C renal 107% | UO-31 renal 83% | TK-10 renal 103% | ACHN renal 102% | CAKI-1 renal 84.7% | A498 renal 112% | CCRF-CEM leukemia 92.4% | MOLT-4 leukemia 85.3% | SR leukemia 106%

ClC1C2CC(c3ccccc32)C1Cl (configuration not stated)
inactive: HT29 colon 100% | SNB-75 CNS 102% | SNB-19 CNS 104% | U251 CNS 106% | PC-3 prostate 104% | SK-MEL-5 melanoma 113% | UACC-62 melanoma 101% | SK-MEL-28 melanoma 108% | SK-MEL-2 melanoma 104% | EKVX NSCLC 123% | SN12C renal 102% | UO-31 renal 108% | TK-10 renal 108% | ACHN renal 104% | CAKI-1 renal 118% | A498 renal 92.4% | CCRF-CEM leukemia 96.8% | MOLT-4 leukemia 101% | SR leukemia 106%

NNC(=O)C1CC2c3ccccc3C1c1ccccc12 (configuration not stated)
inactive: HT29 colon 104% | SNB-75 CNS 90.8% | SNB-19 CNS 107% | U251 CNS 110% | PC-3 prostate 98.5% | SK-MEL-5 melanoma 110% | UACC-62 melanoma 97.1% | SK-MEL-28 melanoma 108% | SK-MEL-2 melanoma 109% | SN12C renal 97.8% | UO-31 renal 93.8% | ACHN renal 117% | CAKI-1 renal 103% | A498 renal 129% | CCRF-CEM leukemia 82.8% | MOLT-4 leukemia 105% | SR leukemia 89%

Reference: PubChem BioAssay (NCI)
